Of roughly 8,800 targets only a part is listed; those with a hit were picked by preference. About 0.5% of all pairs of compound and target were hits. A number with no mark means an inactive call.

What all share (assay): log2 fold change, soluble protein after heating vs DMSO (PISA); higher = thermal stabilisation; K562 lysate, 10 uM; active = over 0.2 and 3.5 SD of the protein, either way, in both replicates (recomputed)
Compound in experiment [1]: C1=CC=C(C=C1)[C@H](COC2=CC3=C(C=C2)NC(=O)N3)NC(=O)C4=CC=CN(C4=O)CC5=CC(=C(C=C5)F)F
Put shortly:
(§1)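 Pellets of K562 cells were dounce-homogenised in PBS pH 7.4 with 1 mM MgCl2, and the crude extract was held at 1 mg/mL protein for a 30 min treatment with 10 μM compound. Aliquots were heated for 3 min over 48°C-58°C and pooled before NP-40 was added to 0.5% at 4°C. The supernatant from 21,000xg for 90 min was quantified by TMTpro 16plex LC-MS/MS with channel sums equalised. Values are reported from duplicates as log-two fold change in thermal stability relative to solvent controls.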

Compound in experiment [2]: CC1=C(SC2=C1C(=N[C@H](C3=NN=C(N32)C)CC(=O)N)C4=CC=C(C=C4)Cl)C
Put shortly: as §1

Compound in experiment [3]: CC1=C2C(=CC=C1)N=C(N(C2=O)C3=CC=CC=C3C)CN4C=NC5=C(N=CN=C54)N
An outline of the steps:
as §1

Compound in experiment [4]: Cc1sc2c(c1C)C(c1ccc(Cl)cc1)=N[C@@H](CC(=O)OC(C)(C)C)c1nnc(C)n1-2
An outline of the steps:
as §1

Compound in experiment [5]: c1ccc([C@@H]2C[C@H]2NC2CCNCC2)cc1
Put shortly:
as §1

Chain of UniProt O14979 (O14979 whole entry, looked up): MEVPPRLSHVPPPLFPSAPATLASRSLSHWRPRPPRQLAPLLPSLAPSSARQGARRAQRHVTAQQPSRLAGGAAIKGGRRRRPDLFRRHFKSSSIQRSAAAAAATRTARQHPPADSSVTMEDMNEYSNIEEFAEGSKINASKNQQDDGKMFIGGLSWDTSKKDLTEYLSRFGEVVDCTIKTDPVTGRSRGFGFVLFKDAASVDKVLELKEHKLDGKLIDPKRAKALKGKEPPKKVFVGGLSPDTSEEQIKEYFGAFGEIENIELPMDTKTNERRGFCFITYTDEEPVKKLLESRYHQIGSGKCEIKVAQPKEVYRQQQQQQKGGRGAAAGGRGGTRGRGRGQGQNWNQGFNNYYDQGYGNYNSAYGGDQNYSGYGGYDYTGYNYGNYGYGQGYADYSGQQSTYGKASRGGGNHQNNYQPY
Chain of UniProt P50747 (P50747 whole entry, looked up): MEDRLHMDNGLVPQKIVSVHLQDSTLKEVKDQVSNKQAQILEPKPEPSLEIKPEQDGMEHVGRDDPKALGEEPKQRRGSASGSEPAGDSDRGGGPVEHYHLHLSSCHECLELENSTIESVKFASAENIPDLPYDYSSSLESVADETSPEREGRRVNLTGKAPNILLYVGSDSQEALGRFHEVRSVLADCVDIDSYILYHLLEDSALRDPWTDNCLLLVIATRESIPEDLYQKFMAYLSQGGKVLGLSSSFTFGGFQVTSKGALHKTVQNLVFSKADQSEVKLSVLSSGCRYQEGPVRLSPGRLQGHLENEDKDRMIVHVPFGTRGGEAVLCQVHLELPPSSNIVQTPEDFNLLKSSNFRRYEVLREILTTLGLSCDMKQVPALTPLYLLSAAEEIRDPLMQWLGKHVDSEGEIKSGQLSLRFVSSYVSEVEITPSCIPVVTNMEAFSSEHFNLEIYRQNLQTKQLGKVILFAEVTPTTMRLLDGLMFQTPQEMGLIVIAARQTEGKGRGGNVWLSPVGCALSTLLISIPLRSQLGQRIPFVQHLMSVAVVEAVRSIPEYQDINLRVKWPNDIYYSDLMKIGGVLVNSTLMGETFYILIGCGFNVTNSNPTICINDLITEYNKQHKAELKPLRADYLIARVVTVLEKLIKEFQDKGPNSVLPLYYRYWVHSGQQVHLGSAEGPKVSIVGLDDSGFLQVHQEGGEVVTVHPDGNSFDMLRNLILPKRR
Chain of UniProt Q5T447 (Q5T447 whole entry, looked up): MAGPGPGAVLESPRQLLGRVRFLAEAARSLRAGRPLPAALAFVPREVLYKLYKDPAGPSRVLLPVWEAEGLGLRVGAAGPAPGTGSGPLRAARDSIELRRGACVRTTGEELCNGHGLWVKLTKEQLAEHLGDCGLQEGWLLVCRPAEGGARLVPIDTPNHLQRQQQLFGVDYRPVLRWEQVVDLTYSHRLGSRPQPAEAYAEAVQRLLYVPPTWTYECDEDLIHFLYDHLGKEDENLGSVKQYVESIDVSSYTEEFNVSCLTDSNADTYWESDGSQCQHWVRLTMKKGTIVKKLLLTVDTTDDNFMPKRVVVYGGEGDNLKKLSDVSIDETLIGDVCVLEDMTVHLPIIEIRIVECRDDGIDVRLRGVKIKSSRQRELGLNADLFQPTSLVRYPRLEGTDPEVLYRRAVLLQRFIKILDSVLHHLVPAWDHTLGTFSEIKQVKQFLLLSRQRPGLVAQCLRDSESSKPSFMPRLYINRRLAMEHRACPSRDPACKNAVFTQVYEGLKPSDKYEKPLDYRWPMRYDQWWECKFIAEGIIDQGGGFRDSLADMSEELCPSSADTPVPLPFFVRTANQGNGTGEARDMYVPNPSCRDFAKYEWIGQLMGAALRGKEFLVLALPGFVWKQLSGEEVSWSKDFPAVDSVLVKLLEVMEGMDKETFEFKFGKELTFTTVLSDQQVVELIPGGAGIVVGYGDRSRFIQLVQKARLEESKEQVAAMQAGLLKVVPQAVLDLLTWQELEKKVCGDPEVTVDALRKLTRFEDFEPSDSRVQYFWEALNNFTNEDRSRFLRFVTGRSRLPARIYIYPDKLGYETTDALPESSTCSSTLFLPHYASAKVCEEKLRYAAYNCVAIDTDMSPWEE
Chain of UniProt Q9Y287 (Q9Y287 whole entry, looked up): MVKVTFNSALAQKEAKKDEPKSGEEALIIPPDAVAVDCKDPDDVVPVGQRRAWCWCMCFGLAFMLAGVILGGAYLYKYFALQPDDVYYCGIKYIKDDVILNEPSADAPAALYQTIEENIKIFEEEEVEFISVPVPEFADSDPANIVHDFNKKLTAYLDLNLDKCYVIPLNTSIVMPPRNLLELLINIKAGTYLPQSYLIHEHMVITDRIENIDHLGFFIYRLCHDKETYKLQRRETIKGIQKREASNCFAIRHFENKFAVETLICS
Chain of UniProt P36969 (P36969 whole entry, looked up): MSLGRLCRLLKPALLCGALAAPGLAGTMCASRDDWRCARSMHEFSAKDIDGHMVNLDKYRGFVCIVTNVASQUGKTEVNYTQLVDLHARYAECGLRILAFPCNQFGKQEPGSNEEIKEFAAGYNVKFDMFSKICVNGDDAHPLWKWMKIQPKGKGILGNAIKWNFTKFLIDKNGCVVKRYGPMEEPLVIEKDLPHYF
Chain of UniProt P52655 (P52655 whole entry, looked up): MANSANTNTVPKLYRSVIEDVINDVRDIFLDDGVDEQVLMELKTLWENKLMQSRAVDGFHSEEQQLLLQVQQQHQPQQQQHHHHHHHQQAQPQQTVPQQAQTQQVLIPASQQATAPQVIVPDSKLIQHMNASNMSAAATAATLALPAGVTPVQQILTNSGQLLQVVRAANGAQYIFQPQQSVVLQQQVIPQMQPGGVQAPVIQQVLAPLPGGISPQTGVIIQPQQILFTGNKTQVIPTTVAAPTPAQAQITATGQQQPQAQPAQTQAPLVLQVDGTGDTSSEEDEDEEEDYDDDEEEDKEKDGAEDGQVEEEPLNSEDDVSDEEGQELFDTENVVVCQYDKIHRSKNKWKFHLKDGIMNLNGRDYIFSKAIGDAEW

For the target HNRNPDL (UniProt O14979), the log2 fold change in experiment [1] was 0.033; in experiment [2], 0.002; in experiment [3], 0; in experiment [4], 0.048; in experiment [5] it was -0.071.
The matching figures for IMMT (UniProt C9J406): -0.055, 0.041, 0.049, 0.077 and -0.056.
The matching figures for GTF2A1 (UniProt P52655): 0.025, -0.033, -0.01, -0.057 and 0.202.
As for HECTD3 (UniProt Q5T447), the log2 fold change was -0.06 in experiment [1]; 0.038 in experiment [2]; 0.046 in experiment [3]; 0.034 in experiment [4]; 0.06 in experiment [5].
On the same counts, the results for GPX4 (UniProt P36969) are 0.018, -0.01, 0.036, -0.03 and 0.048.
On the same counts, the results for H4C1 (UniProt P62805) are -0.063, 0.037, -0.031, 0.664 (active) and 0.125.
The matching figures for ITM2B (UniProt Q9Y287): -0.019, -0.032, 0.43 (active), 0.058 and -0.027.
On to HLCS (UniProt P50747), for which the log2 fold change in experiment [1] was -0.027; in experiment [2], 0.027; in experiment [3], 0.011; in experiment [4] it was -0.006; in experiment [5], 0.038.
In the case of GSTZ1 (UniProt G3V4T6), the log2 fold change in experiment [1] is 0.035; in experiment [2], 0.002; in experiment [3], -0.036; in experiment [4], 0.062; in experiment [5], -0.042.

Source of the values: the supplement of paper PMC10849652.
